PubChem BioAssay AID1159580 (chemical genetic matrix, 2015)
The whole screen tested about 5,500 compounds, of which about 2,000 (36%) were called active. Roughly 18% stayed inconclusive and do not appear here. No stated cut-off is given here; in the data, active means normalized growth mostly below about 0.91 (no sharp cut-off); inconclusive means no clear call, values can overlap the other calls; inactive means mostly above about 0.92. Some of the results follow.

Assay: chemical genetic growth profiling, strain panel (AID 1159580);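 further: tested at 20 µM; growth read once vehicle control cultures reached saturation at 30 °C; 1 = growth at the plate median or of vehicle wells; lower values mean less growth of the strain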
Conditions: S. cerevisiae deletion strains, growth OD

Measured: normalized growth

C[C@H]1O[C@@H](n2cc(F)c(=O)[nH]c2=O)[C@H](O)[C@@H]1O
inactive: locus YAL013W, strain DEP1, hits give low values 1.04 | locus YAL040C, strain CLN3, hits give low values 1 | locus YCL061C, strain MRC1 (second series), hits give low values 1.01 | locus YDR363W, strain ESC2, hits give low values 1.02 | locus YER002W, strain NOP16, hits give low values 1.04 | locus YGR229C, strain SMI1, hits give low values 1.07 | locus YJR075W, strain HOC1, hits give low values 1.01 | locus YMR263W, strain SAP30, hits give low values 1.01 | locus YMR307W, strain GAS1, hits give low values 1 | locus YNL153C, strain GIM3, hits give low values 1.02 | locus YNL175C, strain NOP13, hits give low values 1 | locus YNL197C, strain WHI3, hits give low values 1 | locus YNL224C, strain SQS1, hits give low values 0.984 | locus YNL322C, strain KRE1, hits give low values 1.02 | locus YOR083W, strain WHI5 (second series), hits give low values 1.01 | locus YPL055C, strain LGE1, hits give low values 1.02 | locus YPL241C, strain CIN2, hits give low values 1.01

CCCCCCNC(=O)n1cc(F)c(=O)[nH]c1=O
inactive: locus YAL021C, strain ccr4, hits give low values 0.934 | locus YAL030W, strain snc1, hits give low values 0.96 | locus YBL061C, strain skt5, hits give low values 0.972 | locus YBR023C, strain chs3, hits give low values 0.937 | locus YBR171W, strain sec66, hits give low values 0.996 | locus YBR231C, strain swc5, hits give low values 0.988 | locus YCL011C, strain gbp2, hits give low values 0.91 | locus YCR088W, strain abp1, hits give low values 0.934 | locus YDL005C, strain med2, hits give low values 0.941 | locus YDL040C, strain nat1, hits give low values 0.991 | locus YDR001C, strain nth1, hits give low values 0.995 | locus YDR297W, strain sur2, hits give low values 0.978 | locus YDR334W, strain swr1, hits give low values 0.93 | locus YDR392W, strain spt3, hits give low values 0.776 | locus YEL061C, strain CIN8 (second series), hits give low values 0.95 | locus YER111C, strain swi4, hits give low values 0.923 | locus YGL167C, strain pmr1, hits give low values 0.918 | locus YGL227W, strain vid30, hits give low values 0.99 | locus YGL240W, strain doc1, hits give low values 0.971 | locus YHR013C, strain ard1, hits give low values 0.933 | locus YJL095W, strain BCK1 (second series), hits give low values 0.945 | locus YJL115W, strain asf1, hits give low values 0.941 | locus YJL154C, strain vps35, hits give low values 0.943 | locus YKL160W, strain elf1, hits give low values 0.907 | locus YKR026C, strain gcn3, hits give low values 0.993 | locus YKR091W, strain srl3, hits give low values 0.975 | locus YLL026W, hits give low values 0.974 | locus YLL041C, strain sdh2, hits give low values 0.979 | locus YLR027C, strain aat2, hits give low values 0.956 | locus YLR342W, strain FKS1, hits give low values 0.938 | locus YLR370C, strain arc18, hits give low values 0.923 | locus YLR384C, strain iki3, hits give low values 0.963 | locus YML120C, strain ndi1, hits give low values 0.92 | locus YMR058W, strain fet3, hits give low values 0.926 | locus YMR125W, strain sto1, hits give low values 0.958 | locus YMR129W, hits give low values 0.987 | locus YMR205C, strain PFK2, hits give low values 0.898 | locus YMR231W, strain pep5, hits give low values 0.942 | locus YNL209W, strain ssb2, hits give low values 0.959 | locus YNL322C, strain KRE1 (second series), hits give low values 0.936 | locus YNR049C, strain mso1, hits give low values 0.931 | locus YOR070C, strain gyp1, hits give low values 0.958 | locus YOR080W, strain dia2, hits give low values 0.968 | locus YOR265W, strain rbl2, hits give low values 0.968 | locus YPL240C, strain hsp82, hits give low values 0.978
active: locus YAL026C, strain drs2, hits give low values 0.849 | locus YBR009C, strain hhf1, hits give low values 0.861 | locus YBR279W, strain paf1, hits give low values 0.834 | locus YCL016C, strain dcc1, hits give low values 0.86 | locus YCL069W, strain vba3, hits give low values 0.842 | locus YDR069C, strain doa4, hits give low values 0.803 | locus YDR137W, strain rgp1, hits give low values 0.553 | locus YDR159W, strain sac3, hits give low values 1.22 [resistant] | locus YDR195W, strain ref2 0.678 | locus YDR335W, strain msn5, hits give low values 0.782 | locus YEL003W, strain gim4, hits give low values 0.895 | locus YEL037C, strain rad23, hits give low values 0.894 | locus YER015W, strain faa2, hits give low values 0.889 | locus YER016W, strain bim1, hits give low values 0.899 | locus YER155C, strain BEM2 (second series), hits give low values 0.767 | locus YFR010W, strain ubp6, hits give low values 0.757 | locus YGL173C, strain kem1, hits give low values 0.897 | locus YGL253W, strain hxk2, hits give low values 0.613 | locus YHR027C, strain rpn1, hits give low values 0.911 | locus YHR030C, strain SLT2, hits give low values 0.532 | locus YHR079C, strain IRE1, hits give low values 0.45 | locus YHR142W, strain chs7, hits give low values 0.741 | locus YJL092W, strain hpr5, hits give low values 0.912 | locus YJL095W, strain BCK1, hits give low values 0.541 | locus YJL129C, strain trk1, hits give low values 0.76 | locus YJL164C, strain tpk1, hits give low values 0.865 | locus YJL166W, strain qcr8, hits give low values 0.902 | locus YJR066W, strain TOR1, hits give low values 0.407 | locus YLL001W, strain dnm1, hits give low values 0.773 | locus YLR113W, strain HOG1, hits give low values 0.607 | locus YLR221C, strain rsa3, hits give low values 0.697 | locus YLR258W, strain gsy2, hits give low values 0.884 | locus YLR262C, strain YPT6 (second series), hits give low values 0.528 | locus YLR320W, strain mms22, hits give low values 0.733 | locus YLR357W, strain rsc2, hits give low values 0.803 | locus YNL071W, strain lat1, hits give low values 0.891 | locus YNL183C, strain NPR1, hits give low values 0.48 | locus YNL248C, strain rpa49, hits give low values 0.589 | locus YOR001W, strain rrp6, hits give low values 0.257 | locus YOR083W, strain WHI5, hits give low values 0.84 | locus YOR106W, strain vam3, hits give low values 0.668 | locus YOR231W, strain MKK1, hits give low values 0.41 | locus YOR270C, strain vph1, hits give low values 0.518 | locus YOR290C, strain snf2, hits give low values 0.723 | locus YPL051W, strain arl3, hits give low values 0.843 | locus YPL078C, strain atp4, hits give low values 0.77 | locus YPL106C, strain sse1, hits give low values 0.722 | locus YPL256C, strain CLN2, hits give low values 0.564
